Data reported in the supplement of paper PMC3342239.
Structures can show the parent of a compound that is named as a salt.

test system: Saccharomyces cerevisiae; assay: fraction of cells in G1 phase (DNA content, flow cytometry); higher = more cells with unreplicated DNA (G1 delay); details: temperature: 30 C; YPD; BY4741 PDR5+ SNQ2+; drug added to: actively dividing cells; 4.33 h
Description: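 S. cerevisiae cultures in YPD at 30°C were treated with each drug of the Enzo FDA-approved library at 20 µg/ml (final µM given per drug). Cells were fixed after 6–7 h (S1) or 6 h (S2), or after 4.33 h for BY4741 (S3), then stained with SYTOX Green. %G1 is the Dean-Jett-Fox G1 peak area divided by the G1+G2/M peak areas, written as a fraction and averaged over at least two independent experiments. DMSO reference: mean ~0.49; >0.60 is called High G1 and <0.3876 Low G1. Scale: lower means mitotic delay.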

Row | Compound | fraction of cells in G1 phase
1 | C#C[C@]1(O)CC[C@H]2[C@@H]3CCC4=CC(=O)CCC4=C3C=C[C@@]21CC [Gestrinone] (64.8457 µM) | 0.423

same assay, conditions: temperature: 30 C; YPD; JTY2953 pdr5 snq2 (sensitized); drug added to: actively dividing cells; 6 h

Row | Compound | fraction of cells in G1 phase
2 | O=c1[nH]c2ccccc2n1C1CCN(CCCC(c2ccc(F)cc2)c2ccc(F)cc2)CC1 [Pimozide] (43.3313 µM) | 0.344
3 | C[C@]12Cc3c[nH]nc3C[C@@H]1CC[C@@H]1[C@@H]2CC[C@@]2(C)[C@H]1CC[C@]2(C)O [Stanozolol] (60.8824 µM) | 0.497
4 | C#C[C@]1(O)CC[C@H]2[C@@H]3CCC4=CC(=O)CCC4=C3C=C[C@@]21CC [Gestrinone] (64.8457 µM) | 0.736

same assay, conditions: temperature: 30 C; YPD; JTY2953 pdr5 snq2 (sensitized); drug added to: cultures diluted from stationary phase; 6-7 h

Row | Compound | fraction of cells in G1 phase
5 | CC(C)CC(N(C)C)C1(c2ccc(Cl)cc2)CCC1 (stereo not given) [Sibutramine HCl] (71.4652 µM) | 0.516
6 | N[C@@H](Cc1ccc(N(CCCl)CCCl)cc1)C(=O)O [Melphalan] (65.5294 µM) | 0.45
7 | CC(=O)O[C@H]1C[C@@H]2CC[C@@H]3[C@H](CCC4(C)[C@H]3C[C@H]([N+]3(C)CCCCC3)[C@@H]4OC(C)=O)C2(C)C[C@@H]1[N+]1(C)CCCCC1 (stereo not given in full) [Pancuronium Br] (34.9114 µM) | 0.487
8 | O=c1[nH]c2ccccc2n1C1CCN(CCCC(c2ccc(F)cc2)c2ccc(F)cc2)CC1 [Pimozide] (43.3313 µM) | 0.85
9 | NCCCNCCSP(=O)(O)O [Amifostine] (93.3599 µM) | 0.512
10 | CC(N)C(O)c1ccccc1 (stereo not given) [Phenylpropanolamine] (132.266 µM) | 0.466
11 | CN1[C@@H]2CC[C@H]1C[C@@H](OC(=O)C(CO)c1ccccc1)C2 (stereo not given in full) [Atropine sulfate] (69.1138 µM) | 0.474
12 | O=C1C[C@@H]2OCC=C3CN4CC[C@]56c7ccccc7N1[C@H]5[C@H]2[C@H]3C[C@H]46 [Strychnine HCl] (59.8047 µM) | 0.497
13 | CC(NC(C)(C)C)C(=O)c1cccc(Cl)c1 (stereo not given) [Amfebutamone] (83.4211 µM) | 0.502
14 | C=CCN1CC[C@]23CCCC[C@H]2[C@H]1Cc1ccc(O)cc13 [Levallorphan tartrate] (70.5673 µM) | 0.476
15 | C=CCN1CC[C@]23c4c5ccc(O)c4O[C@H]2/C(=N/N=C2\CC[C@@]4(O)[C@H]6Cc7ccc(O)c8c7[C@@]4(CCN6CC=C)[C@H]2O8)CC[C@@]3(O)[C@H]1C5 [Naloxonazine 2HCl] (30.7323 µM) | 0.456
16 | O=P1(NCCCl)OCCCN1CCCl (stereo not given) [Ifosfamide] (76.6021 µM) | 0.489
17 | Oc1ccc2c3c1O[C@H]1[C@@H](O)CC[C@@]4(O)[C@@H](C2)N(CC2CCC2)CC[C@]314 [Nalbuphine HCl] (55.9513 µM) | 0.469
18 | COc1ccc(C(=O)c2c(C)n(CCN3CCOCC3)c3ccccc23)cc1 [Pravadoline] (52.8436 µM) | 0.594
19 | COc1cccc(C2(O)CCCCC2CN(C)C)c1 (stereo not given) [Tramadol HCl] (75.935 µM) | 0.492
20 | Oc1ccc2c3c1O[C@H]1c4oc5ccccc5c4C[C@@]4(O)[C@@H](C2)N(CC2CC2)CC[C@]314 [Naltriben methanesulfonate hydrate] (39.093 µM) | 0.45
21 | NCC1(CC(=O)O)CCCCC1 [Gabapentin] (116.794 µM) | 0.543
22 | C#CCN(C)C(C)Cc1ccccc1 (stereo not given) [Deprenyl] (89.4055 µM) | 0.518

Row | Compound | fraction of cells in G1 phase
23 | CC(C)C[C@H]1C(=O)N2CCC[C@H]2[C@]2(O)O[C@](NC(=O)[C@@H]3C=C4c5cccc6[nH]c(Br)c(c56)C[C@H]4N(C)C3)(C(C)C)C(=O)N12 [Bromocriptine mesylate] (30.5525 µM) | 0.529
24 | C[C@@H]1O[C@@H](O[C@H]2C[C@@H](O)[C@]3(CO)[C@H]4[C@H](O)C[C@]5(C)[C@@H](C6=CC(=O)OC6)CC[C@]5(O)[C@@H]4CC[C@]3(O)C2)[C@H](O)[C@H](O)[C@H]1O [Ouabain] (27.4424 µM) | 0.521
25 | C[C@]12Cc3c[nH]nc3C[C@@H]1CC[C@@H]1[C@@H]2CC[C@@]2(C)[C@H]1CC[C@]2(C)O [Stanozolol] (60.8824 µM) | 0.801
26 | CCCC(=O)OCC[N+](C)(C)C [Butyrylcholine Cl] (114.768 µM) | 0.504
27 | CNC(=O)Oc1ccc2c(c1)[C@]1(C)CCN(C)[C@@H]1N2C [Physostigmine sulfate] (72.6339 µM) | 0.472
28 | C=CCN1CC[C@]23c4c5ccc(O)c4O[C@H]2C(=O)CC[C@@]3(O)[C@H]1C5 [Naloxone HCl] (61.0904 µM) | 0.488
29 | C#C[C@]1(O)CC[C@H]2[C@@H]3CCC4=CC(=O)CCC4=C3C=C[C@@]21CC [Gestrinone] (64.8457 µM) | 0.609
30 | CN(C)C(=O)Oc1cc(OC(=O)N(C)C)cc(C(O)CNC(C)(C)C)c1 (stereo not given) [Bambuterol] (54.4293 µM) | 0.518
31 | CC(C)(C)NCC(O)c1ccccc1Cl (stereo not given) [Tulobuterol] (87.8208 µM) | 0.493
32 | Oc1ccc2c3c1O[C@H]1c4[nH]c5ccccc5c4C[C@@]4(O)[C@@H](C2)N(CC2CC2)CC[C@]314 [Naltrindole HCl] (48.2499 µM) | 0.504
33 | CC(C)c1cccc(C(C)C)c1O [Propofol] (112.185 µM) | 0.511
34 | c1ccc2c(c1)OCC(C1=NCCN1)O2 (stereo not given) [Idazoxan] (97.9286 µM) | 0.48
35 | CN(C)C(=O)Oc1cccc([N+](C)(C)C)c1 [Neostigmine Br] (89.5666 µM) | 0.485
36 | C=CCN1C[C@H](C(=O)N(CCCN(C)C)C(=O)NCC)C[C@@H]2c3cccc4[nH]cc(c34)C[C@H]21 [Cabergoline] (44.2853 µM) | 0.496
37 | COc1ccc(CCN2CCC(Nc3nc4ccccc4n3Cc3ccc(F)cc3)CC2)cc1 [Astemizole] (43.6125 µM) | 0.501
38 | O=C([O-])Cc1ccccc1.[Na+] [Sodium phenylacetate] (126.475 µM) | 0.487
39 | CC(O)(CS(=O)(=O)c1ccc(F)cc1)C(=O)Nc1ccc(C#N)c(C(F)(F)F)c1 (stereo not given) [Bicalutamide] (46.4705 µM) | 0.493
40 | CCCC[N+]1(C)[C@@H]2C[C@@H](OC(=O)[C@H](CO)c3ccccc3)C[C@H]1[C@@H]1O[C@@H]12 (stereo not given in full) [Scopolamine n-butylbromide] (55.482 µM) | 0.488
